# Screening results from PubChem.
# PAX8 inh HTS: PAX8 transcriptional activity inhibition. RMG-I TPO-luciferase reporter, SteadyGlo, 24 h. inhibition, % at 12.6 µM. 1.2% of 360,000 active. AID 652154;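 active = mean replicate inhibition at least 60% with every replicate also reaching 60%; inconclusive = only one of the two criteria is met; inactive = mean below 60% and not all replicates reaching 60%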;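 also: luciferase light reporting Pax8 driven TPO promoter activity; plate controls were median of neutral control wells for no effect and mitoxantrone controls for full effect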
# EWS-Fli inh: EWS/Fli transcriptional activity inhibition; 0.67% of 350,000 active; A673 NR0B1-luciferase reporter, viability-normalised; inhibition, % at 12.6 µM;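 active = mean inhibition of at least 50% after viability correction, with every replicate also passing that limit; inconclusive = mean reaches 50% but only one of two replicates passes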;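 also: firefly luciferase signal divided by Alamar Blue viability fluorescence both relative to DMSO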
# LGR2 inh: Drosophila LGR2 receptor signaling inhibition; HEK293 LGR2, CRE-luciferase, bursicon-stimulated, 4 h; 0.35% of 380,000 active; AID 720647; inhibition, % at 9.99 µM;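 active = drop in luminescence signal, shown as inhibition above about 50% in the replicate tests, limit read from the data, passing the limit was not always enough; inconclusive = probably only some replicates passing the limit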;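 also: agonist challenge used bursicon conditioned medium at about half maximal strength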
# TROY signal inh: inhibitors of TROY-dependent NF-kB signaling; Q293 LMP1-TROYcd NF-kB luciferase reporter, 4 h; inhibition, % at 10 µM; 0.98% of 360,000 active; AID 1347056;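 active = compounds whose plate-normalised and pattern-corrected inhibition of the luciferase reporter signal at the single screening dose is 50% or more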
# TWEAK-Fn14 inh: inhibitors of TWEAK-Fn14 interaction signaling; TWEAK-stimulated Fn14 reporter cells, luciferase luminescence, 8 h; inhibition, % at 10 µM; 2% of 360,000 active; AID 1159606; in the data active = inhibition above about 50%
# The depositor's hits bear a star; ? = inconclusive; / = not tested or not shown. Compounds with a hit are over-represented: about 2.8% of the library has one in this group of screens.
SMILES,PAX8 inh HTS,EWS-Fli inh,LGR2 inh,TROY signal inh,TWEAK-Fn14 inh
CC(C)NC(=O)N[C@@H]1C=C[C@@H](CC(=O)NCCCN(C)C)O[C@@H]1CO,-1,1,11,/,/
CNC[C@H]1OCCCC[C@H](C)Oc2ccc(NS(=O)(=O)c3ccc(OC)cc3)cc2C(=O)N([C@@H](C)CO)C[C@H]1C,-1,1,-20,/,/
COc1ccc(CN(C)C[C@@H]2OCCCC[C@@H](C)Oc3ccc(NS(=O)(=O)c4c(C)noc4C)cc3C(=O)N([C@@H](C)CO)C[C@@H]2C)cc1,-6,-20,-4,/,/
CCCCCCc1nc(-c2ccc(OC)nc2)c(C)c2c1[Si](C(C)C)(C(C)C)OC2,1,0,/,/,/
CC12N=C3SCC(=O)N3[C@H](c3ccccc3O1)[C@H]2CO[Si](C)(C)C(C)(C)C,6,-2,/,/,/
O=C(C1CCCC1)N1CCCCN2[C@H](CO)[C@@H](c3ccc(C#CC4CC4)cc3)[C@H]2C1,-19,2,/,/,/
Cc1ccc(-c2csc(NC(=O)c3ccc4c(=O)n5c(nc4c3)CCCCC5)n2)cc1,5,-2,14,-26,70*
O=C1/C(=C/c2cccnc2)CCc2c1[nH]c1ccccc21,-66,3,-63,7,62*
Cc1ccc(NC2=C/C(=N\S(=O)(=O)c3cccs3)c3ccccc3C2=O)c(C)c1,/,/,/,69*,95*
CCOc1ccc(C(CN2CCOCC2)C(C)=O)cc1OC (stereo unspecified),102*,7,14,-6,16
COc1ccc(C#Cc2cccc(-c3nc(C(=O)N[C@@H]4CCN(Cc5ccccc5)C4)cc4c3[C@@H](CCO)N(S(=O)C(C)(C)C)C4)c2)cc1OC (stereo partly specified),18,5,/,/,/
CC(C)Nc1nnc(SCC(=O)Nc2ccc3c(c2)C(=O)c2ccccc2C3=O)s1,/,/,-9,24,59*
COc1ccc(C(=O)N(C)Cc2cnn(Cc3ccccc3)c2)cc1S(=O)(=O)N1CCOCC1,39,62*,-10,4,12
CCc1ccc(N=CC23c4ccccc4C(c4ccccc42)C2C(=O)N(c4ccc(OC)cc4)C(=O)C23)cc1 (stereo unspecified),20,/,/,27,23
COc1ccc2c3c(n(C)c2c1)[C@@H](CO)N(C(=O)c1cnccn1)CC31CN(C(=O)c2cnccn2)C1,/,1,7,/,/
CC(=O)OCC(=O)Nc1ccc([N+](=O)[O-])cc1Cl,1,-8,-8,17,-2
CCOC(=O)C1=C(CNCc2ccccc2Cl)NC(=O)NC1c1ccc2c(c1)OCO2 (stereo unspecified),/,/,/,/,80*
O=C(Nc1ccccc1)[C@H]1[C@H](CO)[C@H]2Cn3c(cccc3=O)[C@@H]1N2C(=O)c1ccccc1,/,7,-4,/,/
O=C(/C=C/c1ccccc1)NC(NC(=S)Nc1cccc(Cl)c1)C(Cl)(Cl)Cl (stereo unspecified),/,/,/,34,63*
CCOc1ccc(NC(=O)NNC(=O)c2cc3ccccc3cc2O)cc1,/,-16,-1,52*,55*
CN(C)c1ccc(/C=C/c2ccc3ccccc3n2)cc1,/,/,93*,76*,99*
CCN(CC)S(=O)(=O)c1ccc(C)c(NC(=O)CNCc2ccccc2OC)c1,15,9,-5,-3,-1
O=C(CSc1nnc(NC(=O)c2ccc(S(=O)(=O)N3CCOCC3)cc2)s1)Nc1ccccc1C(F)(F)F,69*,1,-8,-22,-1
c1ccc(-c2cc3nc(NCC4CC4)nc(NCC4CCCCC4)c3s2)cc1,14,8,-35,15,56*
CCc1ccc(/C=C2\SC(=S)N(CCCC(=O)Nc3ccc(C(=O)O)cc3)C2=O)cc1,43,23,-1,12,-27
SMILES,PAX8 inh HTS,EWS-Fli inh,LGR2 inh,TROY signal inh,TWEAK-Fn14 inh
Cc1ccc(/C(N)=N/OC(=O)c2ccc(Cl)cc2Cl)cc1,-93,-1,27,61*,79*
Cc1ccc(C(=O)c2coc3ccc(O)cc23)cc1,-132,5,-8,-15,56*
Fc1ccccc1/C=C/c1ccc2ccccc2n1,/,/,90*,59*,89*
C[C@H]1CN([C@@H](C)CO)S(=O)(=O)c2ccc(C#CC3CCCC3)cc2O[C@H]1CN(C)C(=O)Cc1ccccc1,52,11,-3,/,/
O=C(CN(c1cccc(Br)c1)S(=O)(=O)c1ccccc1)N/N=C/c1cc([N+](=O)[O-])ccc1O,19,21,45,52*,-15
COc1ccc(NC(=O)Nc2cccc3c2O[C@H](CN(C)Cc2ccc(Cl)c(Cl)c2)[C@@H](C)CN([C@H](C)CO)C3=O)cc1,/,0,22,/,/
O=C(C[n+]1cccc2ccccc21)c1ccc(NC(=O)c2ccccc2)cc1,32,6,12,13,4
CC(C)CC#Cc1ccc2c(c1)O[C@@H](CN(C)S(=O)(=O)c1ccc(F)cc1)[C@H](C)CN([C@H](C)CO)S2(=O)=O,67*,24,21,/,/
COc1ccc(/C=C/c2c(-c3ccc(OC)cc3)oc3ccc(-c4ccc(OC)cc4)cc23)cc1,-17,-6,2,0,-1
COCC(=O)N1[C@H](C(=O)N2CCCCC2)[C@@H](CO)[C@@H]2Cn3c(ccc(C4=CCCCC4)c3=O)[C@@H]21,-10,5,-11,/,/
CC(=O)Nc1ccc(CNc2nc(NC(C)C)nc3cc(-c4ccccc4)sc23)cc1,73*,60*,11,-94,-233
COC(=O)c1cccc(Nc2c3c(nc4ccccc24)CCC3)c1,15,43,-2,7,4
CCOC(=O)c1c(C)[nH]c(C)c1C(=O)CSc1nc2ccccc2c(=O)n1-c1ccc(CC)cc1,-18,/,0,14,50*
Cc1nc2cc(NC(=O)Nc3ccccc3Cl)ccc2n1C,10,37,51*,34,59*
O=C(Nc1ccc2nc(-c3ccco3)c(-c3ccco3)nc2c1)NC1CC1,/,/,/,4,73*
